# Source: PubChem
# Only some compounds are listed: those with a hit (about 14% of all), similar ones and a draw of the others.
# NS1 inh: influenza NS1 inhibition; Potency, µM (doses to about 46.1 µM), without a hit: at the top dose activity, positive = more growth; 270,000 compounds, 0.4% hits; calls by dose curve; note: potency is the fitted concentration of half-maximal effect; actives are rising curves; nearly all actives have a fitted effect of over 50% in size
#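 OD600 was taken as the measure of yeast growth restored by compound in an NS1-expressing S. cerevisiae strain. Cells had been washed out of glucose medium and diluted 1:100 into galactose -URA medium, pH 6.0.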
# Cycloheximide cs: counter-screen for Shiga toxin inhibitors: cycloheximide protein synthesis inhibition; cell reporter, cycloheximide protein synthesis inhibition counterscreen; max response, %; 300,000 compounds, 12% hits; in the data active = max response mostly above about 13%, no sharp cut-off; inactive = mostly below about 14%; note: read at 38.3 µM for the half of the compounds with a filed dose; 0% is about no effect
# LmPK inhibitor: LmPK (Leishmania mexicana) enzyme inhibition | purified LmPK, Kinase-Glo ATP luminescence, 1 h | Potency, µM (highest dose often 57.5 µM), for the others: top-dose activity change, negative = inhibition, actives largely listed as inhibitors | 290,000 compounds, 0.37% hits | AID 1721; note: potency is the fitted concentration of half-maximal effect; % is set by controls: 0 for no effect and ±100 for the full control effect
# Target sequence (Q27686 whole entry, looked up): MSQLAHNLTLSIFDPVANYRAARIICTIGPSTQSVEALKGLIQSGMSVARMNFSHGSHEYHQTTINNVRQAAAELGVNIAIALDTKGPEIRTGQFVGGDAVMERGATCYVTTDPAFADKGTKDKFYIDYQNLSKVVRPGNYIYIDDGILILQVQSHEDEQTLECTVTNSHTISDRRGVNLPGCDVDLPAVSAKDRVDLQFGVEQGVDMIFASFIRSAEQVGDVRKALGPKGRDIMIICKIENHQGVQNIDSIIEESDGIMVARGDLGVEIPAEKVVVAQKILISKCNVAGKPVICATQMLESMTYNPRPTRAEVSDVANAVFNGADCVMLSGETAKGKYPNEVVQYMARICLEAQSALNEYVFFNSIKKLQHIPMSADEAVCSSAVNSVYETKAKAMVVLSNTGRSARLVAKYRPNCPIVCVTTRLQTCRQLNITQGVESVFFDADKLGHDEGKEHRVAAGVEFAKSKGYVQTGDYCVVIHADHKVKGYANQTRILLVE
#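 ATP generated from ADP (0.1 mM) and PEP (0.5 mM) by 0.1 nM LmPK over 1 h at room temperature (pH 7.2 imidazole buffer) was detected by coupled luciferase luminescence. Values were normalized to uninhibited and no-enzyme wells.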
# Giardia FBPA inh: Giardia lamblia aldolase inhibition; A8B2U2; purified Giardia FBPA; Potency, µM (doses to about 59.6 µM), for the others: at the highest dose activity, negative = inhibition, hits mostly inhibitors; 290,000 compounds, 0.71% hits; note: potency is the fitted concentration of half-maximal effect; % is set by controls: 0 for no effect and ±100 for the full control effect; nearly all actives have a fitted effect of over 55% in size
#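 Giardia FBPA (40 nM reagent) was preincubated 10 min at RT with compound (up to 57.5 uM final), then substrate plus GAPDH/TPI/NAD/arsenate coupling system with diaphorase/resazurin was added; resorufin fluorescence (525/598 nm) was read after 20 min.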
# Shiga toxin inh: inhibitors of Shiga toxin in Vero cells. Vero cells, Shiga toxin protein synthesis inhibition reporter. inhibition, % at 38.7 µM. 290,000 compounds, 9.2% hits; in the data active = inhibition mostly above about 28%, no sharp cut-off; inactive = mostly below about 43%; note: 0% is about no effect
# The depositor's hits bear a star; i = inactive; u = inconclusive; x = not tested or not shown; [ ] = remark or other dose. Unless noted, calls come from the whole dose curve; as a rule, active = well fitted curve in the direction sought with a large enough effect; inconclusive = small, poorly fitted or top-dose-only effect, or another doubt; inactive = no such curve, though single readings can be large; an effect the other way counts as inactive or inconclusive.
SMILES,NS1 inh,Cycloheximide cs,LmPK inhibitor,Giardia FBPA inh,Shiga toxin inh
O=C1C=C(Nc2nc(C(=O)O)cc(=O)[nH]2)c2ccccc2C1=O,-2%,x,x,x,x
O=C(c1ccco1)N1CCC2(CC1)CCN(c1ccc(-c3ccccc3)cc1)CC2,x,x,x,7%,x
COc1ccc(NC(=O)CN2C(=O)S/C(=C/c3cccn3-c3ccc(C(=O)O)cc3)C2=O)cc1,34%,12,-9%,x,4
CCCNC(=O)[C@H](C)NC(=O)c1ccc(Br)cc1,0%,-3,0%,3%,-3
CC(C)CN1CCCC2(CCN(C(=O)c3cccn3C)CC2)C1,x,x,x,-4%,x
N/C(=N\OC(=O)c1ccc(Cl)cc1)c1[nH]ncc1Br,-3%,64*,10µM*,0%,95*
CCOC(=O)/C(=N\Nc1ccccc1Cl)N1CCN(c2ccccc2OC)CC1,x,4,3%,-5%,-5
Cc1ccc(OCC(O)CN2CCOCC2)cc1C (configuration not stated),-13%,-1,0%,u,4
O=C(Nc1ccc(Oc2ccc(Cl)cc2)cc1)c1ncn[nH]1,-20%,-2,1%,8%,-8
O=C1c2ccccc2C(=O)N1CC(O)COc1ccc(Br)cc1 (configuration not stated),-8%,13*,12%,5%,90
c1ccc(-c2cc(-c3nc(-c4cccnc4)no3)c3ccccc3n2)cc1,-27%,0,5%,0%,-6
Cc1ccccc1-c1cncnc1N1CCNCC1,x,x,x,-4%,x
Cc1cc(C(=O)N/N=C/c2ccccc2Br)no1,-15%,36*,-11%,1%,60*
N/C(=N\OC(=O)c1ccc(Cl)c([N+](=O)[O-])c1)c1ccccn1,x,72*,1%,1%,141*
O=C(Nc1ccc(NC(=O)c2cccs2)cn1)c1ccccc1,x,60*,-14%,-5%,87*
Cc1cc([N+](=O)[O-])ccc1N1C(=O)c2ccc(C(=O)Nc3ccccc3C(=O)O)cc2C1=O,4%,-1,-8%,-6%,27
COCC(=O)NCCc1nc(-c2ccccc2)cs1,1%,-3,1%,7%,-40
COc1ccccc1CNC(=O)CN(C)S(=O)(=O)c1ccc(Br)s1,-8%,21*,0%,3%,57*
CC(=O)Oc1ccc(-c2ccc(C(=O)OCC(=O)N(C)CC(=O)Nc3ccccc3Cl)cc2)cc1,-13%,-5,-4%,x,2
C=CCOC(=O)c1ccc(N2CCN(c3ccccc3)CC2)nc1,-1%,20*,-6%,-7%,34
CN(c1ccccc1)S(=O)(=O)c1ccc(NC(=O)c2nc(S(C)(=O)=O)ncc2Cl)cc1,-16%,-18,-14%,x,-23
CC1CCC(NC(=O)C2CCN(c3c4c(nc5ncnn35)CCC4)CC2)CC1 (configuration not stated),5%,20*,3%,x,49*
Cc1ccccc1NC(=O)c1ccc2nc(N3CCOCC3)sc2c1,-17%,28*,0%,-3%,38*
COc1ccccc1N1CSC2=C(C#N)C(c3ccc(SC)cc3)CC(=O)N2C1 (configuration not stated),18%,-3,-21%,5.6µM*,-9
COc1cccc(CNC(=O)CCN2C(=O)[C@@H]3Cc4ccccc4CN3C2=O)c1,5%,-4,-1%,13%,-8
SMILES,NS1 inh,Cycloheximide cs,LmPK inhibitor,Giardia FBPA inh,Shiga toxin inh
O=C(O)c1cccc([N+](=O)[O-])c1C(=O)Nc1nc2ccccc2s1,x,6,3%,0%,34
CC[C@H](C)C(N)C(=O)O (some centres not stated),x,-2,x,-2%,-4
Cc1ccccc1OCc1nc2ccccc2c(=O)n1/N=C/c1ccco1,-11%,33*,1%,3%,64*
CCCn1c(-c2ccc[nH]c2=O)nc2ccccc21,3%,-1,7%,-3%,-3
Cc1ccc(/C=N/N2CCN(c3ccccn3)CC2)cc1,x,47*,-1%,0%,64*
CS(=O)(=O)Nc1cccc(-c2ccc3ncnc(Nc4ccc(F)cc4)c3c2)c1,x,x,x,-14%,x
Cn1c(SCC(=O)Nc2ccccc2F)nnc1-c1cccs1,6%,26,-2%,-3%,43*
O=C(Nc1ccccc1)c1ccc(S(=O)(=O)Nc2cccc(O)c2)cc1,0%,-1,-3%,x,-24
